# AmpC inh no detg: blocks E. coli AmpC beta-lactamase in detergent-free assay | P00811 | Potency, µM (top dose mostly 57.1 µM), for the others: top-dose activity change, negative = inhibition, hits mostly inhibitors | AmpC nitrocefin hydrolysis, absorbance 480 nm, 0.0001% Triton | 330,000 tested, 0.52% active;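 also: plate controls were no compound for no effect and no enzyme for full effect; nearly all actives have a fitted effect of over 20% in size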
# Target sequence (P00811 whole entry, looked up): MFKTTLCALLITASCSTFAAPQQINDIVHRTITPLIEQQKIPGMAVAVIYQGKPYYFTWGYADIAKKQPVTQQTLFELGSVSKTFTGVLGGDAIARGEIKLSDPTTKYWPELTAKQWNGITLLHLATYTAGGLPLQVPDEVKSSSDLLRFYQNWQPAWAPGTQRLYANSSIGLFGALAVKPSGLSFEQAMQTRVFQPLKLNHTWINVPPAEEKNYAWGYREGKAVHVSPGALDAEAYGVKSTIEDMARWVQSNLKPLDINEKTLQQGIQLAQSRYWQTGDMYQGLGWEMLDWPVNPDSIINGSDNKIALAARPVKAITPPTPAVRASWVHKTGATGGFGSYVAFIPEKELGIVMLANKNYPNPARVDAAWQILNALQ
#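 20 mM phosphate pH 7.0 + 0.01% (detergent screen) or 0.0001% Triton X-100; 5.3 nM AmpC reagent; cpd preinc 15 min RT; nitrocefin (800 uM stock) to start; A480 q20 s × 4 min; Activity was normalised to no-enzyme and no-compound control wells.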
# AmpC detergent: blocks E. coli AmpC beta-lactamase in detergent assay; P00811; AmpC hydrolysis of nitrocefin, absorbance 480 nm, 0.01% Triton; Potency, µM (doses to about 114 µM), for inactives: at the top dose activity change, negative = inhibition, hits mostly inhibitors; 370,000 tested, 0.041% active;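 also: 0% = no-compound wells and -100% = no-enzyme wells; nearly all actives have a fitted effect of over 25% in size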
#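 AmpC (5.3 nM in the dispensed reagent) in 20 mM phosphate pH 7.0 with 0.01% (detergent screen) or 0.0001% Triton X-100 was preincubated with compounds for 15 min at room temperature. Nitrocefin was then added from an 800 uM solution, and hydrolysis was followed at 480 nm.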
# RE007 growth inh: less growth of the S. pombe RE007 Vpr strain; S. pombe RE007 Vpr strain, BacTiter-Glo ATP luminescence, 24 h; Potency, µM (doses to about 92.2 µM), inactives show at the highest dose activity change, negative = less growth, most hits filed as inhibitors; 360,000 tested, 0.21% active; AID 651644; active = well fitted falling curve with a large enough effect; inconclusive = small, poorly fitted or top-dose-only effect; inactive = no such curve, though single readings can be large or run the other way; also: nearly all actives have a fitted effect of over 50% in size
#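 Fission yeast strain RE007, carrying one chromosomally integrated HIV-1 vpr copy, was seeded at OD 0.01 in PMG+AL medium with 23 nL pinned compound. After 24 h at 30 °C and 99% humidity, viability was read by BacTiter-Glo luminescence.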
# FBPA Giardia inh: inhibitors of Giardia lamblia fructose-1,6-bisphosphate aldolase; A8B2U2; purified Giardia FBPA; Potency, µM (doses to about 59.6 µM), without a hit: top-dose activity, negative = inhibition, actives largely listed as inhibitors; 290,000 tested, 0.71% active; also: nearly all actives have a fitted effect of over 55% in size
# Target sequence (A8B2U2 whole entry, looked up): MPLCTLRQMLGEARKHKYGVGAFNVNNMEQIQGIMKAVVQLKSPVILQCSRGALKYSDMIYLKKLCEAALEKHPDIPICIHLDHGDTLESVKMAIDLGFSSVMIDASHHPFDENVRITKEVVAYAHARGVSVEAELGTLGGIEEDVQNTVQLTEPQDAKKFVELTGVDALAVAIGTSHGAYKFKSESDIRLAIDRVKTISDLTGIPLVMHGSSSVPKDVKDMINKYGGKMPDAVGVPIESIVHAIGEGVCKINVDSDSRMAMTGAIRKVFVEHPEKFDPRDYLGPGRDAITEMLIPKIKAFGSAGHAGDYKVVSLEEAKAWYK
#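 40 nM FBPA preincubated 10 min at RT with compound (up to 57.5 uM final), then substrate plus GAPDH/TPI/NAD/arsenate coupling and diaphorase/resazurin added. Fluorescence read after 20 min at RT, 525/598 nm.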
# Sm TGR inh: blocks Schistosoma mansoni thioredoxin glutathione reductase; Q962Y6; purified TGR, DTNB reduction, TNB absorbance 405 nm; Potency, µM (top dose mostly 114 µM), for the others: top-dose activity change, negative = inhibition, actives largely listed as inhibitors; 360,000 tested, 3% active; also: nearly all actives have a fitted effect of over 60% in size
#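 First, TGR (20 nM dispensed) and NADPH were mixed with compound. Second, a 15 min room-temperature incubation followed. Third, further NADPH and then DTNB were added to start the reaction. Finally, TNB absorbance was monitored kinetically.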
# The depositor's hits bear a star; ? = inconclusive; . = not tested or not shown; ! = not confirmed by another sample; [ ] = remark or other dose. A selection: hits, their analogues and other compounds. The true share with any hit is near 3.4%. Unless noted, calls follow the shape of the dose curve; as a rule, active = well fitted curve in the direction sought with a large enough effect; inconclusive = small, poorly fitted or top-dose-only effect, or another doubt; inactive = no such curve, though single readings can be large; an effect the other way counts as inactive or inconclusive. Unless noted, % is scaled to controls: 0 for no effect and ±100 for the full control effect; potency is read from the fitted curve at half-maximal effect.
SMILES,AmpC inh no detg,AmpC detergent,RE007 growth inh,FBPA Giardia inh,Sm TGR inh
COC(=O)CSc1[nH]c2ccccc2c1[N+](=O)[O-],-3%,-1%,-4%,5%,50µM*
Clc1ccccc1N1CCN(c2ncnc3nc[nH]c23)CC1,8.9µM*,?,-8%,0%,-1%
O=S(c1ccccc1O)S(=O)c1ccccc1O (centres undefined),.,.,35µM*,.,.
Cc1ccc(S(=O)(=O)c2nc(-c3ccco3)oc2SCC(N)=O)cc1,-12%,-7%,8%,3%,40µM*
Cc1ccccc1CN1C(=O)c2ccccc2Sc2ccc(C(=O)N3CCCC3)cc21,.,2%,.,.,-1%
Cc1nc(-n2ncc(C#N)c2N)c2c3c(sc2n1)CCC3,-25%,?,-8%,-7%,0%
Cc1coc(C)c1C(=O)CC1(O)C(=O)N(CCc2ccccc2)c2ccccc21 (centres undefined),1%,-3%,15%,-5%,14µM*
C[C@]12CCC3C(CC[C@H]4C[C@H](O)CC[C@]34C)C1CC[C@@H]2C(=O)CO (some centres undefined),.,.,.,0%,.
COc1ccc(N2C(=O)CC(Sc3nc4ccccc4s3)C2=O)cc1 (centres undefined),-19%,1%,-22%,-7%,22µM*
O=C(COC(=O)c1cc(-c2cccs2)nc2ccccc12)NCc1ccco1,-15%,-3%,-19%,-8%,40µM*
Cc1cn(C(=O)C(C)N2C(=O)c3ccccc3C2=O)c(C)n1 (centres undefined),-11%,0%,-6%,6%,9%
COc1ccccc1/C=C/CN1CCN(Cc2ccc(C)o2)C(CCO)C1 (centres undefined),41%,-4%,-9%,-1%,45µM*
Cc1ccccc1N(CC(=O)NC1CCCC1)C(=O)c1oc(C(C)(C)C)cc1C,0%,14%,11%,?,5%
COC(=O)N/N=C/c1ccc(OC(=O)/C=C/c2ccco2)cc1,-4%,-6%,-12%,-2%,?
O=C(O)c1ccccc1N/N=C/c1c(Sc2nnnn2-c2ccccc2)nc2ccccn2c1=O,-35%,4%,14%,9%,40µM*
c1ccc(Oc2nc(NC3CCCCC3)c3[nH]cnc3n2)cc1,.,.,.,16µM*,.
CCOC(=O)c1ccc(NC(=O)c2nc(SC(C)C)ncc2Cl)cc1,.,19%,.,.,6%
N#Cc1c(-c2cccc(Br)c2)cc(-c2ccco2)[nH]c1=O,-43%,-11%,5%,-11%,10µM*
COc1ccc(O)c(C(=O)c2cnn(S(=O)(=O)c3ccc(C)cc3)c2)c1,-3%,?,-11%,.,35µM*
O=C(c1ccc(S(=O)(=O)c2cccc(Cl)c2)c([N+](=O)[O-])c1)N1CCN(c2ccccn2)CC1,32%,7%,-16%,-7%,3.5µM*
CO/N=C/C(c1ncc(C(F)(F)F)cc1Cl)S(=O)(=O)c1ccccc1 (centres undefined),2%,0%,-31%,-7%,-45%
CCc1nc(NCc2cccs2)c2nnn(Cc3ccccc3)c2n1,.,.,11%,.,.
COC(=O)c1c(N2C(=O)CC(Sc3ccccc3C(=O)O)C2=O)sc2c1CCCC2 (centres undefined),-38%,-4%,-24%,22%,2.5µM*
NS(=O)(=O)c1ccc(NC(=O)/C=C/c2ccco2)cc1,-29%,-14%,-11%,1%,6.3µM*
COc1ccccc1N1CCN(C(c2ccc(N(C)C)cc2)c2nnnn2CCc2ccccc2)CC1 (centres undefined),21%,?,13%,-3%,40µM*
SMILES,AmpC inh no detg,AmpC detergent,RE007 growth inh,FBPA Giardia inh,Sm TGR inh
CC(=O)NC(C)c1nc2ccccc2n1Cc1ccccc1Cl (centres undefined),.,4%,.,.,-2%
Cc1cc2nc(Sc3c([N+](=O)[O-])nc(C)n3Cc3ccccc3)[nH]c2cc1C,-22%,-3%,-5%,1%,18µM*
O=C1NC(=O)N(c2cccc(Cl)c2)C(=O)/C1=C\c1ccc(Sc2nc3ccccc3[nH]2)o1,22µM*,-11%,-27%,2%,7.1µM*
CCOc1cc(C=NNC(=O)c2cccc(S(=O)(=O)N3CCCC3)c2)ccc1O,-33%,.,-29%,.,.
CCC(C)[C@H](NC(=O)N1CCC(C)CC1)C(=O)O (some centres undefined),-10%,4%,3%,1%,4%
CC(C)c1ccc(CN(C(=O)c2ccco2)C2CCS(=O)(=O)C2)cc1 (centres undefined),49%,-10%,8%,8%,5%
O=c1cc(Nc2ccc3c(c2)OCO3)[nH]c(=O)n1-c1ccc(Br)cc1,-21%,?,0%,1%,6%
CCN1C(=O)[C@H]2[C@@H](c3ccc(OC)cc3)N[C@]3(CCCN(Cc4cccn4C)C3=O)[C@H]2C1=O,.,.,1%,.,.
CCn1nnnc1NCc1ccc(Cl)cc1,-3%,-13%,-7%,7%,4%
COc1cccc(N2C(=O)NC(=O)/C(=C/c3ccc([N+](=O)[O-])s3)C2=O)c1,-38%,-4%,?,?,7.9µM*
CS(=O)(=O)N(CC(=O)NCc1ccccc1Cl)Cc1ccccc1,-6%,3%,6%,3%,-24%
Cc1ccccc1-c1nc(CS(=O)CC(=O)NCCCN(C)c2ccccc2)c(C)o1 (centres undefined),163%,-5%,-14%,.,-28%
NC(N)=Nc1ccc(N=C(N)N)cc1,-21%,-11%,.,-5%,1%
COc1cc(/C=N/NC(=O)C(=O)NCc2ccco2)cc(Br)c1O,-27%,7%,-7%,-11%,-22%
COc1ccc(/C=N/NC(=O)c2nn(-c3ccccc3)c(=O)c3c(N)scc23)cc1,-42%,1%,-17%,2.5µM*,-16%
CCOC(=O)c1ccc(NC(=O)Nc2ncccc2C)cc1,-21%,-1%,6%,4%,12%
CN(Cc1ccco1)C(=O)Cn1cc(S(=O)(=O)N2CCCC2)c(S(=O)(=O)N2CCCC2)c1,3%,2%,8%,0%,35µM*
CCOc1ccccc1N(C)C(=O)Cn1nc(Cc2cccnc2)c2ccccc2c1=O,.,5%,.,.,0%
Cc1ccc(S(=O)(=O)C(CNS(=O)(=O)c2ccc(F)c(C)c2)c2cccs2)cc1 (centres undefined),.,0%,.,.,0.63µM*
CCOc1cc(-c2nc(-c3ccc(-c4ccccc4)nc3OCC)no2)cc(OCC)c1OCC,.,2%,.,.,4%
COc1ccc(N2C(=O)CC(N3CCN(c4ccc(S(C)(=O)=O)cc4)CC3)C2=O)cc1 (centres undefined),-9%,?,-25%,-2%,18µM*
C=CCN1CC[C@]23c4c5ccc(O)c4O[C@H]2C(=O)CC[C@@]3(O)[C@H]1C5,-14%,?,-1%,-4%,45µM*!

# Compound activity as filed in PubChem BioAssay.
